Source: PubChem BioAssay (Tox21)
Results filed as inconclusive are left out. Where a call stands in place of a potency, no number is given. Active and inactive are the calls of the source. Calls come from the whole dose curve; as a rule, active = well fitted inhibition curve with a large enough effect in the signal ratio in the repeat runs (not every such curve was filed as active); inconclusive = weak or mixed curves, or effect the other way; inactive = no such curve, though single readings can be large or run the other way; the % refers to the signal ratio.

These compounds were tested against Glucocorticoid receptor (Homo sapiens) (UniProt P04150) (assay: qHTS assay to identify small molecule antagonists of the glucocorticoid receptor (GR) signaling pathway (AID 720692)). Conditions: GR-bla HeLa, beta-lactamase FRET ratio, dexamethasone-stimulated, 18 h; series mostly up to 58.5 µM.
Chain of Glucocorticoid receptor (Homo sapiens) (P04150 whole entry, looked up): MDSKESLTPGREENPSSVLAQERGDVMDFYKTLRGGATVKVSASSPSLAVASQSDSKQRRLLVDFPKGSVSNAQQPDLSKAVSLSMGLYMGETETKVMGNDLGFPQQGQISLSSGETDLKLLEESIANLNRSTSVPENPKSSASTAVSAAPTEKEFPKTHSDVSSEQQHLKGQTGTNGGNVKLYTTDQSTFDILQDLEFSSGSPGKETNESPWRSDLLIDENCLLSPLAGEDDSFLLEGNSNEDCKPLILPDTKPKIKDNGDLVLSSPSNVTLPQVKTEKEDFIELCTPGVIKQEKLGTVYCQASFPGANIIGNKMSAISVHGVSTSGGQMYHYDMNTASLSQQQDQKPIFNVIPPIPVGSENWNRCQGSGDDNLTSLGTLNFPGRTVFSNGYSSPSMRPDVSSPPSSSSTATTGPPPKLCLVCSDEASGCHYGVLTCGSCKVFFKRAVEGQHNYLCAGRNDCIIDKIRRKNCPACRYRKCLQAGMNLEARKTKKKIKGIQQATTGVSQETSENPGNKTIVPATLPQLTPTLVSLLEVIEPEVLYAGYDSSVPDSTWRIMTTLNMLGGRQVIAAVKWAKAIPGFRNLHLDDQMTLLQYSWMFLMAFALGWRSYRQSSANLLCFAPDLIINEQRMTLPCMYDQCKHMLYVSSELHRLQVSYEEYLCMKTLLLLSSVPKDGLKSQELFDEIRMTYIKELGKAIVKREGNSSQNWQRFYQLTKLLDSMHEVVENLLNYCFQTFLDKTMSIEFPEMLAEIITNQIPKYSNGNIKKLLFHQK
Excerpt: U.S. Tox21 Program National Center for Advancing Translational Sciences [NCATS] NIH Chemical Genomics Center [NCGC] U.S. Environmental Protection Agency [EPA] National Institutes of Environmental Health Sciences [NIEHS] National Toxicology Program [NTP] U.S. Food and Drug Administration [FDA] Tox21 Assay Overview: The Glucocorticoid receptor (GR) is one of the members of the nuclear receptor family of ligand-dependent transcription factors. GR plays a critical role in carbohydrate, protein and lipid metabolisms and programmed cell death. CellSensor GR-bla HeLa cell line (Invitrogen) contains a beta-lactamase reporter gene under the control of the glucocorticoid response element stably integrated into HeLa cells, a cervical cancer cell line that expresses glucocorticoid receptor. The activation of the reporter gene under culture conditions can be detected by fluorescence intensity. This cell line has been used to screen the Tox21 10K compound library and to identify the compounds that inhibit the GR signaling.
Tox21 Assay Protocol Summary: The GR-bla HeLa cells were dispensed at 1500 cells/5 ul/well in 1536-well black wall/clear bottom plates using a Multidrop Combi (ThermoFisher Scientific, Waltham, MA) dispenser. After the assay plates were incubated at a 37 C/5% CO2 incubator for 4 hours, 23 nL of compounds dissolved in DMSO, positive controls or DMSO only was transferred to the assay plate by a pintool station (Kalypsys, San Diego, CA), followed by addition of 1 uL of dexamethasone (5 nM, final concentration in the well). The plates were incubated at 37 C for 18 hours. After 1 uL of LiveBLAzerTM B/G FRET substrate was added using a Flying Reagent Dispenser (Aurora Discovery, San Diego, CA), the plates were incubated at room temperature for 2 hours, and fluorescence intensity was measured by an Envision plate reader (PerkinElmer, Shelton, CT).
`O=C1C(CCS(=O)c2ccccc2)C(=O)N(c2ccccc2)N1c1ccccc1` (stereo not given) was tested, and the Potency was “inactive”. `CC(C)c1cccc(C(C)C)c1N` was tested, and the Potency was “inactive”. With `Cc1onc(-c2ccccc2)c1-c1ccc(S(N)(=O)=O)cc1` the Potency was “inactive”. `CC(C)[C@H](N)C(=O)OCCOCn1cnc2c(=O)[nH]c(N)nc21` was tested, and the Potency was “inactive”. With `Nc1nc2c(ncn2CCC(CO)CO)c(=O)[nH]1` the Potency was “inactive”. In the case of `CC(C)(O)C(=O)c1ccc(OCCO)cc1`, the Potency is reported as “inactive”. For `O=C(O)/C=C/c1ccc(Cn2ccnc2)cc1`, the Potency was “inactive”. For `CSc1ccc(C=O)cc1`, the Potency was “inactive”. `c1cc(CN2CCCCC2)cc(OCCCNc2nc3ccccc3s2)c1` was tested, and the Potency was “inactive”. In the case of `Nc1[nH]c(=O)ncc1F`, the Potency is reported as “inactive”. In the case of `O=C(O)/C=C/c1ccc(/C=C/C(=O)O)cc1`, the Potency is reported as “inactive”. `CCCCCCOC(=O)CC(CC(=O)OCCCCCC)(OC(=O)CCC)C(=O)OCCCCCC` was tested, and the Potency was “inactive”. In the case of `CCCCC1CCCCC(=O)O1` (stereo not given), the Potency is reported as “inactive”. `O=Cc1ccccc1[N+](=O)[O-]` was tested, and the Potency was “inactive”. In the case of `OCc1ccccn1`, the Potency is reported as “inactive”. With `CC(C)c1cccc(O)c1` the Potency was “inactive”. For `CC(CCO)CCCC(C)(C)O` (stereo not given), the Potency was “inactive”. With `O=C(O)C(O)[C@H](O)[C@@H](O)[C@H](O)[C@H](O)CO` (stereo not given in full) the Potency was “inactive”. With `CC1=CC(=O)CCC1` the Potency was “inactive”. For `Nc1cc(C(Cl)=C(Cl)Cl)c(S(N)(=O)=O)cc1S(N)(=O)=O`, the Potency was “inactive”. With `NS(=O)(=O)c1cc2c(cc1Cl)NC(CSCc1ccccc1)=NS2(=O)=O` the Potency was “inactive”. `CCCCC=O` was tested, and the Potency was “inactive”. With `COC(=O)c1ccc(C(=O)OC)c(C(=O)OC)c1` the Potency was “inactive”. For `CCCOc1ccccc1-c1nc2n[nH]nc2c(=O)[nH]1`, the Potency was “inactive”. In the case of `CC(C)(C)C(=O)/C=C/c1ccc(Cl)cc1`, the Potency is reported as “inactive”. For `CCC(=O)Nc1cccc(N)c1`, the Potency was “inactive”. In the case of `C=C(C)C(=O)OCCCCCCCCCCCCCCCCCC`, the Potency is reported as “inactive”. `Cc1ncc(CSSCc2cnc(C)c(O)c2CO)c(CO)c1O` was tested, and the Potency was “inactive”. In the case of `N#CCN(CC#N)CCN(CC#N)CC#N`, the Potency is reported as “inactive”. For `CC(C)COC(=O)c1ccccc1O`, the Potency was “inactive”. `CCCC=O` was tested, and the Potency was “inactive”. In the case of `CC(C)(C)OC(=O)N1C[C@@H](F)C[C@H]1C(=O)O`, the Potency is reported as “inactive”. In the case of `CCc1cc(S(=O)(=O)O)c2cc(C(C)C)cccc1-2`, the Potency is reported as “inactive”. In the case of `CCCc1ccccc1O`, the Potency is reported as “inactive”. For `CC/C=C\C#N`, the Potency was “inactive”. `CC(C)(O)Cc1ccccc1` was tested, and the Potency was “inactive”. `OCC(O)[C@@H](O)[C@H](O)[C@H](O)CO[C@H]1O[C@H](CO)[C@@H](O)[C@H](O)[C@H]1O` (stereo not given in full) was tested, and the Potency was “inactive”. For `[O-][N+](=Nc1ccccc1)c1ccccc1`, the Potency was “inactive”. With `Nc1ccc2cc(S(=O)(=O)O)ccc2c1` the Potency was “inactive”. In the case of `CCCCc1ccc(N)cc1`, the Potency is reported as “inactive”.
